# According to PubChem BioAssay AID485314 (National Center for Advancing Translational Sciences (NCATS), 2010):
# Out of some 340,000 compounds screened, about 4,500 (1.3%) were called active. Roughly 5% stayed inconclusive and do not appear here. Shown is part of a subset that was picked to be rich in actives. A number with no mark means an inactive call. The call rests on the fitted dose curve; in most records, active means well fitted inhibition curve with a large enough effect; inconclusive means small, poorly fitted or top-dose-only effect, or another doubt; inactive means no such curve, though single readings can be large or run the other way.
# Biological target: DNA polymerase beta (Homo sapiens) (UniProt P06746)
# Assay: qHTS Assay for Inhibitors of DNA Polymerase Beta
# Settings: Pol beta primer extension/strand displacement, fluorescence kinetic; series mostly up to 114 µM; activity change, negative = inhibition: at the top concentration
# Summary of the method: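 Enzyme-only controls used 10 nM Pol beta; buffer lacking enzyme served as negative control. Compound preincubated 15 min, then 50 nM substrate added; 0 and 10 min reads at room temperature.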
# On the % scale 0 is the no-effect control and ±100 the full control effect; potency means the concentration at half of the fitted maximal effect.
Compound,"activity change, negative = inhibition [%]",Potency
O=C(CSC(=S)N1CCOCC1)c1ccccc1,2.75,–
CCc1cccc(OC2OC(CO)C(O)C(O)C2NC(C)=O)c1 (stereo not drawn),-1.07,–
CCC(CC)c1nnc(NC(=O)/C=C/c2ccco2)s1,-1.2,–
COC(=O)c1ccccc1NS(=O)(=O)c1ccc2c(c1)CCCN2C(C)=O,29,–
CCC(C)NC(=O)CSC1=Nc2ccccc2C2=NC(CCC(=O)NCc3ccco3)C(=O)N12 (stereo not drawn),11.3,–
CC(C)(C)OC(=O)NNc1c2ccccc2nc2ccccc12,23.7,–
Cc1ccccc1NC(=O)CN1C(=O)C(C)(C)c2ccccc21,-11,–
Cc1ccccc1OCCSc1nc2ccc(NC(=O)c3ccco3)cc2s1,0.968,–
CCCn1c(NCc2ccc(N(CC)CC)cc2)nc2ccccc21,-0.488,–
O=C(CSc1ccc(-c2ccco2)nn1)Nc1cccc(F)c1,-29.3,–
O=C(/C=C/c1cn(CC(O)CN2CCc3ccccc32)c2ccccc12)c1ccc(Br)cc1 (stereo not drawn),36.6,–
O=C(COc1ccc(/C=N/NC(=O)c2ccc(O)cc2)cc1)Nc1ccc([N+](=O)[O-])cc1,–,2.24 µM (active)
CCCN1C(=O)C(O)(CC(=O)c2ccc(CC)cc2)c2cc(Br)ccc21 (stereo not drawn),-2.24,–
COc1cc2c(C(=O)O)c(C)n(C)c2c2ccccc12,27.9,–
CCOC(=O)Cc1csc(NC(=O)COc2ccc3c(C)cc(=O)oc3c2)n1,–,44.7 µM (active)
CCOc1ccc(OCC)c(NC(=O)CCS(=O)(=O)c2ccc(C)cc2)c1,8.41,–
Cc1ccc(-c2nn(CCC(=O)Nc3ccc(OC(F)(F)F)cc3)c(=O)c3ccccc23)cc1,21.3,–
O=C(CSC(=S)N1CCOCC1)c1cc(Br)cc(Br)c1O,–,31.6 µM (active)
Cc1ccc2nc(/C(C#N)=C/c3ccc(-c4ccc(C(=O)OC(C)C)cc4)o3)[nH]c2c1,–,28.2 µM (active)
CC(C)(C)OC(=O)N1CCC(c2c(C(=O)Nc3ccc4c(c3)OCO4)cnn2-c2ccccc2)CC1,-11.1,–
Fc1ccccc1Oc1ncnc2c1oc1ccccc12,10.3,–

Compound,"activity change, negative = inhibition [%]",Potency
COc1cccc(CN2CCc3nc(SCC(=O)Nc4ccccc4)[nH]c(=O)c3C2)c1,18.1,–
COc1ccc(-c2nc(Cn3c(=O)cc(C)c4c(C)nn(-c5ccccc5)c43)c(C)o2)c(OC)c1,-3.95,–
C/C=C(/C)C(=O)Nc1cccc(C2=NOC3(C2)C[C@@H](C(N)=O)N(C(=O)C2(C)CC2)C3)c1 (stereo partly drawn),14.5,–
Cc1cccc(C2=N/C(=C/c3cccs3)C(=O)O2)c1,-0.905,–
O=C(NCCCO)C(=O)Nc1c2c(nn1-c1ccc(F)cc1)CSC2,-5.48,–
O=C(N/N=C/c1ccc(O)c(O)c1)C1c2ccccc2Oc2ccccc21,–,7.08 µM (active)
COC(=O)c1cnn(-c2ccc(C(=O)Nc3ccc(OC(F)(F)F)cc3)cc2)c1N,5.55,–
CCOC(=O)c1c(C)[nH]c(CCC(=O)Nc2ccc(OC)c(OC)c2)c1C,4.37,–
Cc1c(C(=O)Nc2cccc(Cl)c2)oc2ccc(S(=O)(=O)N3CCOCC3)cc12,1.9,–
CCn1cc(C(=O)NCc2ccccc2)c(=O)c2cc(S(=O)(=O)N3CCCCC3)ccc21,8.9,–
COc1ccc(Cl)cc1NC(=O)c1cccc(N2C(=O)C3CC=CCC3C2=O)c1 (stereo not drawn),28.5,–
CCOC(=O)c1ccc(NC(=O)c2c(NCc3cccs3)sc3c2CCCC3)cc1,1.84,–
COc1ccc(S(=O)(=O)c2cn(C)c3cc(N4CCCCC4)c(F)cc3c2=O)cc1,-1.37,–
CCCCOc1ccc(CN2C(=O)C(=O)c3cc(Br)cc(C)c32)cc1OC,-0.577,–
Cc1cc(C)c2nc3nc(C)cc(C)c3c(N)c2c1,–,39.8 µM (active)
COc1ccccc1Nc1c2c(nc3ccc(NC(=O)/C=C/c4cc(OC)c(OC)c(OC)c4)cc13)CCCC2,-13,–
COc1ccc(/C=C2\SC(=S)N(CC(=O)NNC(=O)c3ccncc3)C2=O)cc1,29.9,–
COc1ccc(C)cc1Nc1nc2ccccc2c2nnc(C)n12,-0.842,–
COc1ccc(C(=O)Nc2cccc(C(=O)OCc3cc(=O)n4c5c(sc4n3)CCCC5)c2)cc1,-16.3,–
Cc1ccc2cc(CN(c3ccc(C)c(C)c3)S(C)(=O)=O)c(=O)[nH]c2c1,-21.3,–
O=C(COC(=O)CNC(=O)c1ccco1)Nc1ccc(F)cc1,3.11,–

Compound,"activity change, negative = inhibition [%]",Potency
COc1ccc(Cc2nnc(NC(=O)Cc3cccs3)s2)cc1,–,2 µM (active)
Cc1nnc(NC(=O)/C=C/c2ccco2)s1,–,31.6 µM (active)
O=C(NCCc1ccccc1)c1ccc2c(c1)N(Cc1ccc(F)cc1)C(=O)c1ccccc1S2(=O)=O,8.98,–
Cc1cc(C)c(/C=C/c2onc(C)c2S(=O)(=O)N2CCC(C(=O)Nc3ccc(Cl)cc3C)CC2)c(C)c1,0.277,–
Cc1nn(-c2ccc(N3CCCCC3)nn2)c(C)c1CCC(=O)NCc1ccccc1F,4.44,–
O=C(C1CCC1)N1CCN(c2ccccc2)CC1,12.2,–
CCOc1ccc(NC(=O)C2CCN(C(=O)N3CCOc4ccccc43)CC2)cc1,10.2,–
O=C(Cc1ccc(S(=O)(=O)N2CCCC2)s1)NC1CCCCCC1,–,31.6 µM (active)
O=C1/C(=C\c2ccccc2Cl)SC(=S)N1CCC(=O)N1CCCc2ccccc21,5.83,–
COCCNC(=O)CSc1nc(-c2ccccc2)[nH]c1-c1ccc(C)cc1,–,inactive
Cc1cc(F)ccc1NS(=O)(=O)c1ccc(-n2cccn2)cc1,1.11,–
Cn1c(SCC(=O)N/N=C/c2ccc(O)c(O)c2)nc2ccccc21,-12.5,–
CC(C)c1ccc(Nc2nnc(SCC(=O)c3nnc(-c4ccccc4)o3)s2)cc1,–,39.8 µM (active)
COCCCn1c(Cc2csc(Nc3cccc(Cl)c3)n2)nnc1SCC(=O)OC1CCCCC1,–,44.7 µM (active)
CCN1CCN(c2ncnc3c2cnn3-c2ccc(C)c(C)c2)CC1,2.84,–
CCOc1cccc2cc(-c3cn4c(n3)sc3cc(C)ccc34)c(=O)oc12,50.3,–
Nc1[nH]c(=S)nc2nc(-c3ccccc3)c(-c3ccccc3)nc12,–,22.4 µM (active)
O=c1nc2s/c(=C\c3ccco3)c(=O)n2nc1Cc1ccccc1,–,14.1 µM (active)
CCOc1cc(CNC(=O)c2sc3ncnc(N(C)C4CCCCC4)c3c2C)ccc1OC,-1.77,–
CC(C)(C)c1ccc(OCC(=O)N2CCC(c3nc4ccccc4s3)CC2)cc1,10.9,–
COc1cc(OC)cc(C(=O)Nc2c(C(=O)Nc3ccc(F)cc3)oc3ccccc23)c1,-2.89,–
